About 310 (2.8%) of roughly 11,000 compounds were called active. Cut-off read from the data, not from the text of the source: active = activity change below about -85%; inactive = the rest. What follows is part of a selection rich in actives, with near analogues and random picks from the rest.
These compounds were tested on intestinal alkaline phosphatase [Mus musculus] (assay: mouse intestinal phosphatase enzyme activation – biochemical, luminescence, single concentration, confirmation (AID 434970)). Details: purified mouse IAP, CDP-Star luminescence, 30 min, at 10 µM; activation factor: measured here: IAP activation factor, stronger effect = higher value; activity change, negative = activation: stronger effect = lower value.
For COc1cc(-c2nnc3sc(Cc4ccccc4)nn23)cc(OC)c1OC, the activation factor was 0.942 and the activity change, negative = activation was 5.85% (inactive).
Cc1ccc(NC(=O)NCC2CCN(Cc3cc(C)ccc3Cl)CC2)c(C)c1 was tested, and the activation factor was 1.87 and the activity change, negative = activation was -86.8% (active).
COc1ccc2cc(C[C@@H]3CC[C@@H](CNC(N)=O)O3)ccc2c1 was tested, and the activation factor was 0.994 and the activity change, negative = activation was 0.55% (inactive).
With CC(Oc1ccc(Br)cc1)C(=O)N1CCc2ccccc21 (configuration not stated) the activation factor was 1.16 and the activity change, negative = activation was -16.1% (inactive).
For Cc1cc(=O)c2cc(Br)ccc2[nH]1, the activation factor was 0.944 and the activity change, negative = activation was 5.65% (inactive).
CCOC(=O)C1=CNS(=O)(=O)NC1c1ccc(C)cc1 (configuration not stated) was tested, and the activation factor was 0.96 and the activity change, negative = activation was 4.05% (inactive).
For CCOc1ccccc1NC(=O)N1CCC(NC(=O)c2cccc(C)c2)CC1, the activation factor was 0.98 and the activity change, negative = activation was 2% (inactive).
O=C(Nc1cnn(Cc2ccc(Cl)c(Cl)c2)c1)C12CC3CC(CC(C3)C1)C2 was tested, and the activation factor was 1.17 and the activity change, negative = activation was -16.9% (inactive).
In the case of CCn1cc(CN2CCC(C(=O)Nc3cccc(-c4cccc(Cl)c4)c3)CC2)c(C)n1, the activation factor was 4.96 and the activity change, negative = activation was -396% (active).
In the case of FC(F)(F)c1cccc(NC(=S)NCC2COc3ccccc3O2)c1 (configuration not stated), the activation factor was 1.43 and the activity change, negative = activation was -42.8% (inactive).
With Cc1cc(C)n(CCCN2CCC(C(=O)Nc3cccc(-c4cccc(F)c4)c3)CC2)n1 the activation factor was 3.01 and the activity change, negative = activation was -202% (active).
With N#Cc1nc(COc2ccc(Cl)cc2)oc1N1CCCCCC1 the activation factor was 0.964 and the activity change, negative = activation was 3.6% (inactive).
With Cc1cc(NC(=O)CC23CC4CC(C2)CC(CC(=O)Nc2cc(C)on2)(C4)C3)no1 the activation factor was 1.02 and the activity change, negative = activation was -1.55% (inactive).
With CCOC(=O)CCc1c(C)c(C#N)c2nc3ccccc3n2c1-n1cnc2ccccc21 the activation factor was 1.02 and the activity change, negative = activation was -1.8% (inactive).
In the case of CC(=O)Nc1cccc(NC(=O)Nc2ccc(C(C)=O)cc2)c1, the activation factor was 1.13 and the activity change, negative = activation was -13.4% (inactive).
O=C(CCc1nc2ccccc2c(=O)[nH]1)NC1CCN(Cc2ccccc2)CC1 was tested, and the activation factor was 0.905 and the activity change, negative = activation was 9.55% (inactive).
For NC1=NC2(CCCCC2)N(c2ccc(F)cc2)C(N)=N1, the activation factor was 0.95 and the activity change, negative = activation was 4.95% (inactive).
For CCOC(=O)N1CCN(C(=O)c2ccc3c(=O)n(CCC4=CCCCC4)c(=O)[nH]c3c2)CC1, the activation factor was 0.936 and the activity change, negative = activation was 6.4% (inactive).
For CCOC(=O)C1(C)/C(=N/Nc2ccccc2Cl)C(=O)C(=O)N1c1ccccc1 (configuration not stated), the activation factor was 0.886 and the activity change, negative = activation was 11.4% (inactive).
In the case of Cc1ccc(NC(=O)C2C(c3ccccc3)C2(Cl)Cl)c(C)c1 (configuration not stated), the activation factor was 1.59 and the activity change, negative = activation was -59.4% (inactive).
With O=C(CSc1nnc(C2CC2)n1Cc1ccccc1)N1CCN(S(=O)(=O)c2ccccc2)CC1 the activation factor was 1.04 and the activity change, negative = activation was -4.25% (inactive).

Reference: PubChem BioAssay AID434970 (Sanford-Burnham Center for Chemical Genomics, 2010)
